Test [1] can be described thus: qHTS assay to identify small molecule antagonists of the sonic hedgehog signaling (Shh) pathway (AID 1259369; calls by dose curve; also: nearly all actives have a fitted effect of over 45% in size; also: potency is read from the fitted curve at half-maximal effect). Put shortly: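 Stable Gli1-Luc reporter NIH/3T3 clone; quantitative HTS in stimulated mode with conditioned medium. Luminescence measured after 24hr compound treatment at 37 C.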
In general terms: In qHTS, concentration-response curves come from the screen itself.

The target in test [2] is Estrogen receptor beta (Homo sapiens) (UniProt Q92731). The test can be described thus: qHTS assay to identify small molecule agonists of the estrogen receptor beta (ER-beta) signaling pathway (AID 1259377; active = well fitted activation curve with a large enough effect in the signal ratio in the repeat runs, not every such curve was filed as active; the % refers to the signal ratio). Put shortly:
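qHTS in ER-beta-UAS-bla HEK293T cells: 6 hr settling, then 16 hr compound at 37C, then LiveBLAzer substrate 2 h at RT before fluorescence reading.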

Test [3] is described as follows: qHTS assay to identify small molecule agonists of the androgen receptor (AR) signaling pathway in the presence of an antagonist - cell viability counter screen (AID 1259379). Also: nearly all actives have a fitted effect of over 25% in size. Also: potency is read from the fitted curve at half-maximal effect. Put shortly:
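Nilutamide-containing (3.0uM final) MDA-kb2 cultures, 3,000 cells/well, were treated with compounds across 15 concentrations. After 16 hr at 37C with no CO2, cell viability was determined by CellTiter-Fluor fluorescence in the luciferase assay wells.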

A short description of test [4]: qHTS assay to identify small molecule agonists or antagonists of the thyroid stimulating hormone receptor (TSHR) signaling pathway - wild type cell line counter screen (AID 1259384; calls by dose curve). Put shortly:
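Wild-type HEK293 cells were plated 18 h at 37 C/5% CO2, pin-dosed with compound plus Ro20-1724 medium, held 30 min at room temperature, then given cAMP-d2 and anti-cAMP-cryptate; fluorescence was read after 1 h. Fifteen concentrations, triplicate.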

Test [5] addresses Thyrotropin receptor (Homo sapiens) (UniProt P16473). Description: qHTS assay to identify small molecule antagonists of the thyroid stimulating hormone receptor (TSHR) signaling pathway (AID 1259385; calls by dose curve; also: nearly all actives have a fitted effect of over 20% in size). Put shortly:
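TSHR-HEK293 cells were plated and held 18 h at 37C/5% CO2, then given compound plus Ro20-1724 and stimulated with TSH at 1.5 ng/mL final. After 30 min at room temperature, cAMP was detected with cAMP-d2/anti-cAMP-cryptate (1 h) by fluorescence.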

The nature of test [6]: qHTS assay to identify small molecule agonists of the estrogen receptor alpha (ER-alpha) signaling pathway in the presence of an antagonist - cell viability counter screen (AID 1259386).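 Also: cells exposed to compounds for 22 h at 37 °C before the viability read; nearly all actives have a fitted effect of over 30% in size.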 Also: potency is read from the fitted curve at half-maximal effect. Put shortly:
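In this counter screen, compound effects on VM7Luc4E2 viability were tested in the presence of the antagonist ICI-182,780 at 10.0nM final. Compounds were dosed at 15 concentrations, exposure lasted 22hr, and the CellTiter-Fluor signal was read.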

Test [7] is described as follows: qHTS assay to identify small molecule antagonists of the progesterone receptor (PR) signaling pathway - cell viability counter screen (AID 1346798). Also: nearly all actives have a fitted effect of over 50% in size. Also: potency is read from the fitted curve at half-maximal effect. Put shortly:
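CellTiter-Glo luminescence; PR-UAS-bla HEK293T, 3,000 cells/well; compound + R5020, 16 hr, 37C/5% CO2; 30 min RT before read.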

The nature of test [8]: qHTS assay to identify small molecule agonists of the TGF-beta/Smad signaling pathway - cell viability counter screen (AID 1346829). Also: top concentration of the series differs between compounds; nearly all actives have a fitted effect of over 45% in size. Put shortly:
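HEK 293T SBE-bla line, 5 hr compound exposure at 37 C, multiplexed CellTiter-Glo viability read by luminescence.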

A short description of test [9]: qHTS assay to identify small molecule agonists of the TGF-beta/Smad signaling pathway (AID 1346859; active = well fitted activation curve with a large enough effect in the signal ratio in the repeat runs, not every such curve was filed as active; the % refers to the signal ratio; also: series mostly up to about 77 µM). Put shortly: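 After overnight seeding, SBE-bla HEK 293T cells are dosed with compounds in DMSO and kept 5 hr at 37 C, 5% CO2. LiveBLAzer-type FRET substrate is then applied for 2 hr at room temperature.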
Test [10] has as its target Thyrotropin-releasing hormone receptor (Homo sapiens) (UniProt P34981). Description: qHTS assay to identify small molecule antagonists of the thyrotropin-releasing hormone receptor (TRHR) signaling pathway (AID 1346877; active = well fitted inhibition curve with a large enough effect in the repeat runs, not every such curve was filed as active; also: series mostly up to about 51 µM). Put shortly: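 Kinetic fluorescence (3 min, 1 s resolution) following stimulation with TRH at 1 nM final; HEK293 cells bearing human TRHR; 5 min compound preincubation at RT; concentration-response over 15 points, triplicates.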

Test [11] has the same target. Description: qHTS assay to identify small molecule agonists of the thyrotropin-releasing hormone receptor (TRHR) signaling pathway (AID 1346891; calls by dose curve; also: potency is read from the fitted curve at half-maximal effect;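 as to activation: HEK293 cells expressing TRHR with calcium dye readout; series mostly up to about 58 µM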). Put shortly: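 Compounds were tested as agonists at 15 concentrations, in triplicate, on TRHR-Hek293 cells; calcium-sensitive dye fluorescence was recorded for 3 min following addition.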
Test [12] in a line: qHTS assay to identify small molecule agonists of the estrogen receptor beta (ER-beta) signaling pathway - cell viability counter screen (AID 1259380). Also: nearly all actives have a fitted effect of over 30% in size. Also: potency is read from the fitted curve at half-maximal effect. Put shortly:
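Steps: plate ER-beta-UAS-bla HEK293T cells, rest 6 hr; add compounds in DMSO; incubate 16 hr at 37C, 5% CO2; add FRET substrate 2 hr; add CellTiter-Glo, wait 30 min at room temperature; read luminescence.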

Test [13] can be described thus: qHTS assay to identify small molecule antagonists of the estrogen receptor beta (ER-beta) signaling pathway - cell viability counter screen (AID 1259382). Also: nearly all actives have a fitted effect of over 55% in size. Also: potency is read from the fitted curve at half-maximal effect. Put shortly:
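Viability is scored by CellTiter-Glo luminescence (30 min, room temperature) in ER-beta-UAS-bla HEK293T wells already read for reporter fluorescence. Compound exposure lasts 16 hr at 37C alongside 1nM 17-beta-estradiol in charcoal-stripped serum medium.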

Test [14] deals with Progesterone receptor (Homo sapiens) (UniProt P06401). Description: qHTS assay to identify small molecule agonists of the progesterone receptor (PR) signaling pathway (AID 1346784; calls by dose curve; also: nearly all actives have a fitted effect of over 30% in size). Put shortly:
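Fluorescence from LiveBLAzer B/G FRET substrate cleavage (2 hr, RT) reported PR activation in PR-UAS-bla HEK 293T cells treated 16 hr at 37C/5% CO2 with compounds; medium contained 2% charcoal-stripped FBS.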

Test [15] in a line: qHTS assay to identify small molecule agonists of the progesterone receptor (PR) signaling pathway - cell viability counter screen (AID 1346799; calls by dose curve; also: nearly all actives have a fitted effect of over 45% in size). Put shortly: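 In parallel with the beta-lactamase readout, cytotoxicity toward PR-UAS-bla HEK293T cells was measured by CellTiter-Glo luminescence following 16 hr compound incubation in 2% charcoal-stripped FBS medium.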
The nature of test [16]: qHTS assay to identify small molecule antagonists of the TGF-beta/Smad signaling pathway - cell viability counter screen (AID 1346824). Also: nearly all actives have a fitted effect of over 50% in size. Put shortly: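 SBE-bla HEK 293T cells were plated overnight at 37 C, then given compounds in DMSO plus TGF-beta1 (added as 0.25 ng/mL solution) for 5 hr. After the bla read, CellTiter-Glo was added to the same wells and luminescence read after 30 min at room temperature.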

For test [17], the target named is Androgen receptor (Homo sapiens) (UniProt P10275). The test can be described thus: qHTS assay to identify small molecule agonists of the androgen receptor (AR) signaling pathway in the presence of an antagonist (AID 1259381; calls by dose curve; also: nearly all actives have a fitted effect of over 15% in size). Put shortly:
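Reporter-gene luminescence from MDA-kb2 cells exposed 16hr at 37C (0% CO2) to 15-point compound titrations with 3.0uM final nilutamide as AR antagonist.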

Test [18] addresses Progesterone receptor (Homo sapiens) (UniProt P06401). The test can be described thus: qHTS assay to identify small molecule antagonists of the progesterone receptor (PR) signaling pathway (AID 1346795; active = well fitted inhibition curve with a large enough effect in the signal ratio in the repeat runs, not every such curve was filed as active; the % refers to the signal ratio; also: potency is read from the fitted curve at half-maximal effect). Put shortly:
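Fluorescence intensity measured 2 hr after adding beta-lactamase FRET substrate to PR-UAS-bla HEK293T cells that had been co-treated 16 hr with compound and 1 nM R5020 (final concentration) in 2% charcoal-stripped FBS.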

For test [19], the target named is Estrogen receptor (Homo sapiens) (UniProt P03372). Description: qHTS assay to identify small molecule agonists of the estrogen receptor alpha (ER-alpha) signaling pathway in the presence of an antagonist (AID 1259383; calls by dose curve; also: top concentration of the series differs between compounds; nearly all actives have a fitted effect of over 15% in size). Put shortly: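 Readout was ERE-driven luciferase luminescence in VM7Luc4E2 cells, which express full-length ER-alpha endogenously. Compounds were tested at 15 concentrations for 22hr alongside 10.0nM ICI-182,780 (final concentration).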

SMILES strings stand for the structures. Where “and” joins values, the source holds several entries; their conditions need not be identical. Equal values may be shown once. Results filed as inconclusive are left out. Some structures have more than one record in an assay (separate samples or runs), and their calls can disagree. Calls of active or inactive are those of the source. Unless noted, calls follow the shape of the dose curve; as a rule, active = well fitted curve in the direction sought with a large enough effect in the repeat runs; inconclusive = weak or mixed curves; inactive = no such curve, though single readings can be large; an effect the other way counts as inactive or inconclusive.

Chain of Estrogen receptor beta (Homo sapiens) (Q92731 whole entry, looked up): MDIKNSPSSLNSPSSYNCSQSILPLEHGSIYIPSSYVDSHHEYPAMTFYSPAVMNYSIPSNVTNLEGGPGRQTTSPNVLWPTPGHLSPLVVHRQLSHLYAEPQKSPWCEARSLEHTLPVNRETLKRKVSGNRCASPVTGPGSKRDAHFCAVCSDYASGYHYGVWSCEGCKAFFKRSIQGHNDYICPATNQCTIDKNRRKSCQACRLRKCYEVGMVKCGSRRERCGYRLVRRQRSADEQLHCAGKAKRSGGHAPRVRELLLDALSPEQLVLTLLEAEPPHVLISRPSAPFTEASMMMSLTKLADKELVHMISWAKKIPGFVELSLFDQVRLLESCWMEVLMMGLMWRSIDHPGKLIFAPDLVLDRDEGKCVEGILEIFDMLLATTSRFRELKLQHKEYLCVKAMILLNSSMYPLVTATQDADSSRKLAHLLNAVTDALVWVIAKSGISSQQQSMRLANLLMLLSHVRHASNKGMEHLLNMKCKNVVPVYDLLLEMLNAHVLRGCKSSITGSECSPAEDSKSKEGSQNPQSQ
Chain of Thyrotropin receptor (Homo sapiens) (P16473 whole entry, looked up): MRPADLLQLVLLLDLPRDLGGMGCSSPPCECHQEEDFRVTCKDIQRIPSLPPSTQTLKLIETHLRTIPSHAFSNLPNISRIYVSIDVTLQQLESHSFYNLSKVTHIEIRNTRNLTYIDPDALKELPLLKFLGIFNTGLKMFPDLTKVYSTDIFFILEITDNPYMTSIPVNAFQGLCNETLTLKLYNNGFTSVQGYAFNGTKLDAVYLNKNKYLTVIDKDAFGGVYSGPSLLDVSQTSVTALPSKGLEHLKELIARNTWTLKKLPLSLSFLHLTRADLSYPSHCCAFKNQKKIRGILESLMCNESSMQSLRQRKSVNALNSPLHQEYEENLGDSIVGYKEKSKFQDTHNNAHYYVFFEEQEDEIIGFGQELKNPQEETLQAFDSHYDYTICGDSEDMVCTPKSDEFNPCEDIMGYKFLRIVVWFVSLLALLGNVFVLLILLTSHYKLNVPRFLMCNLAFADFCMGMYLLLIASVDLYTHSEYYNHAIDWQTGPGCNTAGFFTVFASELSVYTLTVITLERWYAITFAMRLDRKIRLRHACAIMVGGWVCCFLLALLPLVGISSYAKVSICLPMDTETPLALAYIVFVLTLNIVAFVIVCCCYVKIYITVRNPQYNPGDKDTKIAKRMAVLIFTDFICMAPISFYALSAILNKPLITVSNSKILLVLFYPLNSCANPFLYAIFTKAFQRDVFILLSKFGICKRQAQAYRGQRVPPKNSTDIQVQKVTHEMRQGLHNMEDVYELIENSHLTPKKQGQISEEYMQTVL
Chain of Thyrotropin-releasing hormone receptor (Homo sapiens) (P34981 whole entry, looked up): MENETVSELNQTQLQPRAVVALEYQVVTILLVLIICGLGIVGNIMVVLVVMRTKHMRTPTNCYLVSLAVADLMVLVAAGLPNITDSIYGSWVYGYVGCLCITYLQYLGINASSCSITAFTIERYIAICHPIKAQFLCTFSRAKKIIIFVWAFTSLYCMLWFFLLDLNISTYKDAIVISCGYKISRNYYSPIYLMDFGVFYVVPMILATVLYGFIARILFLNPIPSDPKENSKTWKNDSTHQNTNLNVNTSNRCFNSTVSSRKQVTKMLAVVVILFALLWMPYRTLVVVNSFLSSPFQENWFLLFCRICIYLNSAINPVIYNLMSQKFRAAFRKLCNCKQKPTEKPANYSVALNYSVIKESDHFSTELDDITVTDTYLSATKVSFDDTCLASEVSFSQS
Chain of Progesterone receptor (Homo sapiens) (P06401 whole entry, looked up): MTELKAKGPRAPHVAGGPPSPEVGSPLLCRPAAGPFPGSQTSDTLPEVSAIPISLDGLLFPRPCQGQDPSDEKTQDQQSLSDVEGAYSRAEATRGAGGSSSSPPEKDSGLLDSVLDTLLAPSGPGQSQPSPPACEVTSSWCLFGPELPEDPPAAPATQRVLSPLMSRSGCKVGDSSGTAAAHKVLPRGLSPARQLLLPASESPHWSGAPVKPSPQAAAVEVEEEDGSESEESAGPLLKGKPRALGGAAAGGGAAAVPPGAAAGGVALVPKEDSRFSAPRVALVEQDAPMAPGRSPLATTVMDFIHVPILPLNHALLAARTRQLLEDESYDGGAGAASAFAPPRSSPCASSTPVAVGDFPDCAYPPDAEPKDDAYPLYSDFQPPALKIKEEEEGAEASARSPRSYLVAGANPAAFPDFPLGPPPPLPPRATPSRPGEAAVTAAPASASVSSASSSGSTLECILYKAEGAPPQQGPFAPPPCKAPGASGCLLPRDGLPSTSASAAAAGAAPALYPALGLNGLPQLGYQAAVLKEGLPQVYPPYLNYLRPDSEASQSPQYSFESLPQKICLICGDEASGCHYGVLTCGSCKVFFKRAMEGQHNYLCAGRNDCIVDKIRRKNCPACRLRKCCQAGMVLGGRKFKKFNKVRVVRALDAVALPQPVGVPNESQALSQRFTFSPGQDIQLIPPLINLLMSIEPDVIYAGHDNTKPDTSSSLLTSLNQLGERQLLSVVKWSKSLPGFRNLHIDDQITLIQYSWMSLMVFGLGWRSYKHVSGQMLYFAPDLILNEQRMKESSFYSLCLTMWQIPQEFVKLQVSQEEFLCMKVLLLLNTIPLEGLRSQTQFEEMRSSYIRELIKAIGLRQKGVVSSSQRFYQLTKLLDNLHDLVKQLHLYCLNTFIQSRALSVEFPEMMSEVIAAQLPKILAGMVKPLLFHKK
Chain of Androgen receptor (Homo sapiens) (P10275 whole entry, looked up): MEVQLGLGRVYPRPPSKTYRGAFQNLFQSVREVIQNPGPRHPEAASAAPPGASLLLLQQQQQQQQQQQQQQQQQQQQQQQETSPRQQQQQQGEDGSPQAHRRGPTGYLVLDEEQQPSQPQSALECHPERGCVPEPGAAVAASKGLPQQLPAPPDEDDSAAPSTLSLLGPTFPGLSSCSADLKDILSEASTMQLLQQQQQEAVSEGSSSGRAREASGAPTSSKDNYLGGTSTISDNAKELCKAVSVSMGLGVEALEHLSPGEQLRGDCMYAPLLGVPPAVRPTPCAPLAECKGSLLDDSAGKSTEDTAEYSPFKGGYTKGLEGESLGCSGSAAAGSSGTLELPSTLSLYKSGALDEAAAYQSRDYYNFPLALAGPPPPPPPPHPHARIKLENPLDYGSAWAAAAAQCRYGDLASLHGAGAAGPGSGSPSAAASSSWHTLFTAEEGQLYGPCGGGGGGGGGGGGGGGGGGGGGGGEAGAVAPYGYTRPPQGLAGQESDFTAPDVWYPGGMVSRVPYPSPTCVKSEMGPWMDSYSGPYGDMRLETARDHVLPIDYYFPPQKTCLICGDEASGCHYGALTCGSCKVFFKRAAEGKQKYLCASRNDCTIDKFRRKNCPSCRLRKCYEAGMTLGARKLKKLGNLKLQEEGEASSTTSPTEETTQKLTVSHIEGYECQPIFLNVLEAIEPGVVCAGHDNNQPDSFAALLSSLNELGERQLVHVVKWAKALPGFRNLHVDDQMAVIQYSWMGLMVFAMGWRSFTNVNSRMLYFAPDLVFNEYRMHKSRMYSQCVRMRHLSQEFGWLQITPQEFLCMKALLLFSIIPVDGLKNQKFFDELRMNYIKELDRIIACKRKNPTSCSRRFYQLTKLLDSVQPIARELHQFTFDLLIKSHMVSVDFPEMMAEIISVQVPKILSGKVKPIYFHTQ
Chain of Estrogen receptor (Homo sapiens) (P03372 whole entry, looked up): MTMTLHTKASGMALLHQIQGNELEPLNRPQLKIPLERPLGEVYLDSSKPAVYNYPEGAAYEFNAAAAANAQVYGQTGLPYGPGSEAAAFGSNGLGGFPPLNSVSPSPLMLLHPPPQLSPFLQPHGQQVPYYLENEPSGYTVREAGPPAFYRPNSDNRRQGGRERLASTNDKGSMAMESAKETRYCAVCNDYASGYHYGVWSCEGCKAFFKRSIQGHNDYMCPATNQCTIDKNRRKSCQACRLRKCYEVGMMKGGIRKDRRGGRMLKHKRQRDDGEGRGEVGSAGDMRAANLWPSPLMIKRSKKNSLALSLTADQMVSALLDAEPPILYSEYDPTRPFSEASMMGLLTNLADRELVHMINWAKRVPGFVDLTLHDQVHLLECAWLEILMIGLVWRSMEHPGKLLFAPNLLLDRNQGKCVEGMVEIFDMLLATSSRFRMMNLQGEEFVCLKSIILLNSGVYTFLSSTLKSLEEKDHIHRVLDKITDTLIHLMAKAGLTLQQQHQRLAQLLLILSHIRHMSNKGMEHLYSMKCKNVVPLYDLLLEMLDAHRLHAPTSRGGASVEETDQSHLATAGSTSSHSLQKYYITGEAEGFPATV

`Oc1c(Cl)cc(Cl)c(Cl)c1Cl`: the Potency in [1] is 48.6 µM (active). Besides, the Potency result in test [2], in [3], in test [6], in [7], in test [8] and in test [11] was “inactive” each time. Besides, the compound was classed as inactive in test [4], in test [5], in test [9] and in test [10].
`CCCCOCCO`: the Potency entry in test [1], in [3], in [12], in test [13], in test [6] and in [14] was “inactive” in each case. The Potency result in test [7], in test [15], in [16], in test [8] and in test [11] was “inactive” each time. Also, the outcome in test [4], in test [5], in test [9] and in test [10] was inactive.
`Oc1ccc2ccccc2c1`: the Potency in test [1] is 5.58 µM (active) and 9.69 µM (active); in [18], 48.6 µM (active). For the same compound, the Potency entry in test [3], in test [12], in test [17], in test [13], in test [6] and in test [14] was “inactive” each time. For the same compound, the Potency result in test [7], in test [15], in [16] and in [8] was “inactive” throughout. Besides, the outcome in test [4] and in test [9] was inactive.
`CS(=O)(=O)Nc1ccc([N+](=O)[O-])cc1Oc1ccccc1`: the Potency result in test [1], in [2], in [12], in [13], in test [14] and in test [18] was “inactive” throughout. The Potency result in [7], in [15], in [16], in test [8] and in [11] was “inactive” in each case. In addition, the Potency in [3] is 26.6 µM (active); in [6], 48.6 µM (active) and 26.6 µM (active). For the same compound, the outcome in test [4], in test [9] and in [10] was inactive.
In the case of `CC(C)NCC(O)COc1cccc2ccccc12` (stereo unspecified), the Potency in test [1] was 24.3 µM (active); in [12], 55 µM (active) and 54.5 µM (active); in [13] it was 27.6 µM (active); in test [7], 30.9 µM (active) and 27.3 µM (active); in test [11], “inactive and 43.7 µM (active)”. The Potency result in test [2], in test [3], in [6], in [14], in test [16] and in test [8] was “inactive” each time. Also, the compound was classed as inactive in test [9] and in [10].
Take `COC(=O)Nc1nc2ccc(Sc3ccccc3)cc2[nH]1`: in test [1], the Potency is 1.93 µM (active) and 2.66 µM (active). In addition, the Potency entry in [3], in test [12], in test [13], in [6], in test [14] and in [7] was “inactive” each time. Also, the Potency entry in test [16], in [8] and in test [11] was “inactive” throughout. Also, the compound was classed as inactive in [4], in [9] and in [10].
For the compound `OC[C@@H](O)[C@H](O)[C@H](O)[C@@H](O)CO`, the Potency entry in test [1], in [3], in test [12], in [13], in test [19] and in test [6] was “inactive” throughout. For the same compound, the Potency result in test [14], in [7], in test [15], in [16] and in test [8] was “inactive” each time. Further, the call in [4], in [5] and in [9] was inactive.

The values above are taken from PubChem BioAssay (Tox21).
